Assay [1] is described as follows: qHTS assay to identify small molecule agonists of the estrogen receptor alpha (ER-alpha) signaling pathway in the presence of an antagonist - cell viability counter screen (AID 1259386).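 Further: cells exposed to compounds for 22 h at 37 °C before the viability read; nearly all actives have a fitted effect of over 30% in size.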 Further: potency means the concentration at half of the fitted maximal effect. Put shortly: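 VM7Luc4E2, stripped-serum pre-culture 5 d; 24hr plating; +ICI-182,780 10.0nM final; cpds 15 conc, 22hr, 37C/5% CO2; CellTiter-Fluor added at 21hr, fluorescence 1hr later.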

The target in assay [2] is Progesterone receptor (Homo sapiens) (UniProt P06401). As to the kind of experiment: qHTS assay to identify small molecule agonists of the progesterone receptor (PR) signaling pathway (AID 1346784; calls by dose curve; further: nearly all actives have a fitted effect of over 30% in size; further: potency means the concentration at half of the fitted maximal effect). The method, boiled down: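 Agonist qHTS: compounds pinned onto 3,000 PR-UAS-bla HEK 293T cells per well in charcoal-stripped serum medium, 16hr at 37C, then beta-lactamase activity measured by LiveBLAzer FRET fluorescence after 2 hours at room temperature.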

For assay [3] the target is unchanged. The assay is described as follows: qHTS assay to identify small molecule antagonists of the progesterone receptor (PR) signaling pathway (AID 1346795; active means well fitted inhibition curve with a large enough effect in the signal ratio in the repeat runs, not every such curve was filed as active; the % refers to the signal ratio; further: potency means the concentration at half of the fitted maximal effect). Put shortly: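 Antagonist mode with agonist R5020 at 1 nM final and 16 hr incubation at 37C. Reporter was beta-lactamase driven by UAS in HEK293T (PR-UAS-bla), 2% charcoal-stripped serum; signal from LiveBLAzer FRET substrate, 2 hr at room temperature.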

The nature of assay [4]: qHTS assay to identify small molecule agonists of the TGF-beta/Smad signaling pathway - cell viability counter screen (AID 1346829). Further: top concentration of the series differs between compounds; nearly all actives have a fitted effect of over 45% in size. The method, boiled down:
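Luminescence from CellTiter-Glo, read after a 30 min room-temperature incubation, gives cell viability of SBE-bla HEK 293T cells treated 5 hr with compounds at 37 C.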

Assay [5] can be described thus: qHTS assay to identify small molecule agonists of the TGF-beta/Smad signaling pathway (AID 1346859; active means well fitted activation curve with a large enough effect in the signal ratio in the repeat runs, not every such curve was filed as active; the % refers to the signal ratio; further: series mostly up to about 77 µM). The method, boiled down:
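Fluorescence (ex 405 nm; em 460 and 530 nm) was read 2 h after LiveBLAzer FRET substrate at RT. The preceding compound treatment of overnight-plated SBE-bla HEK293T cells lasted 5 h at 37 C.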

Assay [6] addresses Thyrotropin-releasing hormone receptor (Homo sapiens) (UniProt P34981). The assay is described as follows: qHTS assay to identify small molecule antagonists of the thyrotropin-releasing hormone receptor (TRHR) signaling pathway (AID 1346877; active means well fitted inhibition curve with a large enough effect in the repeat runs, not every such curve was filed as active; further: series mostly up to about 51 µM). The method, boiled down: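 Intracellular calcium fluorescence, read kinetically every second over 3 min, reports TRH-evoked signalling in HEK293 cells carrying TRHR. Test compounds were added 5 min ahead of a 1 nM TRH challenge.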

For assay [7] the target is unchanged. The assay is described as follows: qHTS assay to identify small molecule agonists of the thyrotropin-releasing hormone receptor (TRHR) signaling pathway (AID 1346891; calls by dose curve; further: potency means the concentration at half of the fitted maximal effect; on activation: series mostly up to about 58 µM). Put shortly: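 Agonist-mode intracellular calcium readout: kinetic fluorescence over 3 min at 1 s intervals after compound addition to TRHR-HEK293 cells (18 h seeded, 2 h dye-loaded at 37 C). Fifteen concentrations, triplicates.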

The nature of assay [8]: Human pregnane X receptor (PXR) small molecule agonists, qHTS cell viability counter screen (AID 1346977). Further: nearly all actives have a fitted effect of over 50% in size. Further: potency means the concentration at half of the fitted maximal effect. The method, boiled down:
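Same-well viability read: CellTiter-Fluor added after 23 hr compound exposure, fluorescence measured 1 hr later. Cells were PXR-Luc HepG2 seeded at 2,000/well in 5% charcoal-stripped FBS medium, rested 5 hr before dosing at 37 C.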

Assay [9] in a line: Caspase-3/7 induction in HepG2 cells by small molecules, qHTS assay (AID 1346978). Further: nearly all actives have a fitted effect of over 15% in size. Put shortly: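 Caspase-3/7 induction was measured by Caspase-Glo 3/7 luminescence (30 min, room temperature) after a 17 hr compound exposure of wild-type HepG2 cells seeded at 2,000 per well and pre-incubated 5 hr.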
Assay [10] can be described thus: Caspase-3/7 induction in CHO-K1 cells by small molecules, qHTS assay (AID 1346980). Further: nearly all actives have a fitted effect of over 15% in size. Put shortly:
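Luminescent Caspase-Glo 3/7 read (30min, room temperature) quantified apoptosis induction. Cells were wild-type CHO-K1, treated with compound for 17hr at 37 C and 5% CO2.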

Assay [11] in a line: Caspase-3/7 induction in HepG2 cells by small molecules, qHTS cell viability counter screen (AID 1346981). Further: nearly all actives have a fitted effect of over 30% in size. Further: potency means the concentration at half of the fitted maximal effect. The method, boiled down:
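HepG2, WT, 2,000 cells/well; 5 hr pre-incubation 37 C/5% CO2; compound pin-transferred from DMSO; 16 hr exposure; CellTiter-Fluor, 1 hr; fluorescence read.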

In assay [12] the target is Nuclear receptor subfamily 1 group I member 2 (Homo sapiens) (UniProt O75469). As to the kind of experiment: Human pregnane X receptor (PXR) small molecule agonists, qHTS assay (AID 1346982). Further: nearly all actives have a fitted effect of over 35% in size. Further: potency means the concentration at half of the fitted maximal effect. Put shortly:
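Luciferase signal from ONE-Glo (30 min, room temperature) measured activation of hPXR-driven CYP3A4 reporter expression in PXR-Luc HepG2 cells treated with compounds for 24 hr at 37 C.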

The target in assay [13] is Acetylcholinesterase (Homo sapiens) (UniProt P22303). The assay is described as follows: Acetylcholinesterase (AChE) small molecule antagonists: colormetric cell-based qHTS assay (AID 1347395; calls by dose curve; further: nearly all actives have a fitted effect of over 30% in size; further: potency means the concentration at half of the fitted maximal effect). Put shortly:
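Colorimetric readout: DTNB quantifies thiocholine from acetylthiocholine hydrolysed by endogenous AChE of SH-SY5Y cells (2,000/well, plated overnight). Compound pretreatment 30 min, substrate incubation 90 min, both 37 C.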

The nature of assay [14]: qHTS assay to identify small molecule antagonists of the progesterone receptor (PR) signaling pathway - cell viability counter screen (AID 1346798). Further: series mostly up to about 92 µM; nearly all actives have a fitted effect of over 50% in size. The method, boiled down:
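Cytotoxicity read as CellTiter-Glo luminescence (30 min, room temperature) in the same wells as the beta-lactamase readout. HEK293T PR-UAS-bla cells in charcoal-stripped 2% FBS received compound and R5020, then 16 h at 37C, 5% CO2.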

Assay [15] can be described thus: qHTS assay to identify small molecule antagonists of the TGF-beta/Smad signaling pathway - cell viability counter screen (AID 1346824). Further: nearly all actives have a fitted effect of over 50% in size. Put shortly:
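Cytotoxicity counter-screen run in the same wells as the beta-lactamase Smad reporter read: CellTiter-Glo luminescence after 30 min at room temperature. HEK 293T SBE-bla cells had 5 hr compound exposure at 37 C with TGF-beta1 (0.25 ng/mL stock).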

The nature of assay [16]: qHTS assay to identify small molecule agonists of the progesterone receptor (PR) signaling pathway - cell viability counter screen (AID 1346799; calls by dose curve; further: nearly all actives have a fitted effect of over 45% in size). Put shortly:
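Cytotoxicity measured by CellTiter-Glo luminescence (30 min, RT) in the same wells as the PR beta-lactamase agonist read. Those HEK293T cells had 16 h compound treatment at 37 C in 2% charcoal-stripped FBS medium.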

Assay [17] can be described thus: Caspase-3/7 induction in CHO-K1 cells by small molecules, qHTS cell viability counter screen (AID 1346979). Further: nearly all actives have a fitted effect of over 35% in size. Further: potency means the concentration at half of the fitted maximal effect. Put shortly: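 Cytotoxicity counter screen: CellTiter-Fluor added to compound-treated wild-type CHO-K1 cells at 16 h (37C, 5% CO2), fluorescence measured 1 h later; same wells as caspase-3/7 measurement.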
For assay [18], the target named is Nuclear receptor subfamily 1 group I member 2 (Rattus norvegicus) (UniProt Q9R1A7). As to the kind of experiment: Rat pregnane X receptor (rPXR) activation by small molecules, qHTS assay (AID 1346983). Further: nearly all actives have a fitted effect of over 20% in size. Particulars: rPXR luciferase reporter cells, One-Glo luminescence, 24 h; max activation: hits give high values. The method, boiled down:
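Luminescent readout (One-Glo luciferase, 30 min room temperature) followed 24 hr compound treatment at 37 C of rPXR cells plated 2,000 per well and preincubated 5hr; qHTS format with compounds delivered in DMSO.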

Assay [19] has as its target Nuclear receptor subfamily 1 group I member 2 (Homo sapiens) (UniProt O75469). As to the kind of experiment: CYP3A4 induction through human pregnane X receptor (PXR) by small molecules, qHTS assay (AID 1346984). Further: nearly all actives have a fitted effect of over 40% in size. The method, boiled down:
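Luminescence readout: luciferase signal after One-Glo (30 min, room temperature), following 3 h at 37C with 3uM final Luciferin-IPA P450 substrate. Cells were DPX-2 (HepG2, PXR/CYP3A4-luc co-transfected) dosed for 24 h.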

Assay [20] has the same target. The assay is described as follows: Human pregnane X receptor (PXR) activation by small molecules, qHTS assay (AID 1346985). Further: nearly all actives have a fitted effect of over 40% in size. The method, boiled down:
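DPX-2 cells (HepG2 co-transfected with a PXR response element and a CYP3A4-promoter luciferase construct) were seeded at 2,000 per well, rested 5 hr at 37C, then exposed to DMSO-dissolved compounds for 24 hr. Activation was read as luciferase luminescence.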

Where “and” joins values, the source holds several entries; their conditions need not be identical. Equal values may be shown once. Values without a mark were called inactive. Inconclusive results are not listed. Calls of active or inactive are those of the source. Unless noted, the call rests on the fitted dose curve; in most records, active means well fitted curve in the direction sought with a large enough effect in the repeat runs; inconclusive means weak or mixed curves; inactive means no such curve, though single readings can be large; an effect the other way counts as inactive or inconclusive.
On the % scale 0 is the no-effect control and ±100 the full control effect.

Chain of Acetylcholinesterase (Homo sapiens) (P22303 whole entry, looked up): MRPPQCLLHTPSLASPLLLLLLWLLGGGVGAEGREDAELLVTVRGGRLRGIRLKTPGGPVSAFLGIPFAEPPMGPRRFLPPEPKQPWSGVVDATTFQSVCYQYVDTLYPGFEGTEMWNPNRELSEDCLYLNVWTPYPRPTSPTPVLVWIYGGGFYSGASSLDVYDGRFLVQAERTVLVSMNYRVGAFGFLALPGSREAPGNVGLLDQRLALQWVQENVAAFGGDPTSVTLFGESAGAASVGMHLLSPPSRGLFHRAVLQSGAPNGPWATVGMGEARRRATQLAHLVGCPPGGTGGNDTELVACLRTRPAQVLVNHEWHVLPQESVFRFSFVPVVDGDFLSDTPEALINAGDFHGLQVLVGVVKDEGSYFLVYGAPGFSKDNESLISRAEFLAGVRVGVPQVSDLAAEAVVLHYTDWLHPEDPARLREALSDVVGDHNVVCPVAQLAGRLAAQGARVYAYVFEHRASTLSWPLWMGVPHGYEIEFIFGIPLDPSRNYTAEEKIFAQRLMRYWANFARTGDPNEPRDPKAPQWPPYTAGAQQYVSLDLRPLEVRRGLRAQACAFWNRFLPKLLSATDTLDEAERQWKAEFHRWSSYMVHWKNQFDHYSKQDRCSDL
Chain of Progesterone receptor (Homo sapiens) (P06401 whole entry, looked up): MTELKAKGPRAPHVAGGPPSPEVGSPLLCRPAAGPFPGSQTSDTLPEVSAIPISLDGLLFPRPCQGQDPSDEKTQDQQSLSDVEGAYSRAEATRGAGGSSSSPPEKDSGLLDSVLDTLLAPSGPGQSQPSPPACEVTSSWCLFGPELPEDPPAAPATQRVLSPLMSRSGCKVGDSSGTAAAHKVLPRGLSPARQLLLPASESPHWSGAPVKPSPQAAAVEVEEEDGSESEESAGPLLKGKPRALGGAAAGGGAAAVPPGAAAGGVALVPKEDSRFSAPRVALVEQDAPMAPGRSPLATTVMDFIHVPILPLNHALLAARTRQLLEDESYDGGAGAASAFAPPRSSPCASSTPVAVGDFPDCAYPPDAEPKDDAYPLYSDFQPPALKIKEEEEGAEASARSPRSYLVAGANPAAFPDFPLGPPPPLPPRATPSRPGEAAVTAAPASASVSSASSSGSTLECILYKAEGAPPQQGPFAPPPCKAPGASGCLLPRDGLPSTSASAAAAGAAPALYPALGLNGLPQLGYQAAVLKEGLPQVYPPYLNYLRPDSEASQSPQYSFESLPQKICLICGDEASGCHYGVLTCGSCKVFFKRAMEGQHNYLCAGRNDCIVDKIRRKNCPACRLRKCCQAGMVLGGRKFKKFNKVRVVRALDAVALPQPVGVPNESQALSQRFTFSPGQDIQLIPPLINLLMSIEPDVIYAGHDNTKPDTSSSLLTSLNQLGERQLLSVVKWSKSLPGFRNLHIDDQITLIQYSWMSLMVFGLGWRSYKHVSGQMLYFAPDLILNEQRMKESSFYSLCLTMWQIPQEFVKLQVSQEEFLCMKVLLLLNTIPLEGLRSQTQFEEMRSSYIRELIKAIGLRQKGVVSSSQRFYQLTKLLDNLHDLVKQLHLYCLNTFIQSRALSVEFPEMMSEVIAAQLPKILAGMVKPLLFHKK
Chain of Thyrotropin-releasing hormone receptor (Homo sapiens) (P34981 whole entry, looked up): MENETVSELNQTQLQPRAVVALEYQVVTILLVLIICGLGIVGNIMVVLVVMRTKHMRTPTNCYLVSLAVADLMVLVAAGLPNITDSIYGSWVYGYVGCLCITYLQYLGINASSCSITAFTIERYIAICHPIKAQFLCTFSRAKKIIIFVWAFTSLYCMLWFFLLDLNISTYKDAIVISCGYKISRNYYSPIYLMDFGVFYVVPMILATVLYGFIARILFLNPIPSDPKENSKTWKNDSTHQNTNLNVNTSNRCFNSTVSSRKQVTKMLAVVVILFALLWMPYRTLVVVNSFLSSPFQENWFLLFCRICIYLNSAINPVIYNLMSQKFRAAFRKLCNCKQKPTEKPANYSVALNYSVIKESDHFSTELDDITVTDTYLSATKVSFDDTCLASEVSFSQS
Chain of Nuclear receptor subfamily 1 group I member 2 (Homo sapiens) (O75469 whole entry, looked up): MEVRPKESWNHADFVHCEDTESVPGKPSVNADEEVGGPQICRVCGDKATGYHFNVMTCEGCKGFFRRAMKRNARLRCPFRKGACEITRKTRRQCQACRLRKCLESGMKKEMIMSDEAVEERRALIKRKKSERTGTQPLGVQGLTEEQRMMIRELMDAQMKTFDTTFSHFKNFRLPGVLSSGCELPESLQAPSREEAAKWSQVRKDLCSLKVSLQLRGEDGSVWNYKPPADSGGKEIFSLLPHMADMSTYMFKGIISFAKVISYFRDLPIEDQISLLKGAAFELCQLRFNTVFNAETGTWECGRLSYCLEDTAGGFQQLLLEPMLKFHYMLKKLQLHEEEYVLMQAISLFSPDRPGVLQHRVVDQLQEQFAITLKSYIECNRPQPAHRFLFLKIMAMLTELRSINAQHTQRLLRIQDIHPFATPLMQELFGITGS
Chain of Nuclear receptor subfamily 1 group I member 2 (Rattus norvegicus) (Q9R1A7 whole entry, looked up): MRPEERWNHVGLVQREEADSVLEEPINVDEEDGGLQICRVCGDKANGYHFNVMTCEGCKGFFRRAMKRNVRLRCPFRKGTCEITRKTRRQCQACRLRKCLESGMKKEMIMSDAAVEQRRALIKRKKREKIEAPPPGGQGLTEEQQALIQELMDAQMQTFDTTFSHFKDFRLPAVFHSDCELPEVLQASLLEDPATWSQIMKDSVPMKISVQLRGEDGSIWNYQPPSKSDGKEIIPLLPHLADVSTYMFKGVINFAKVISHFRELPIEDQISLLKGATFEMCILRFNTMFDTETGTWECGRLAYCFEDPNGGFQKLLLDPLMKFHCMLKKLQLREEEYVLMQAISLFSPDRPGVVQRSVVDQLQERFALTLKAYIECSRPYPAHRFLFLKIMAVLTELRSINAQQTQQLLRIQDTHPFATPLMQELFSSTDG

In the case of `CO/N=C(/C1=NOCCO1)c1ccccc1Oc1ncnc(Oc2ccccc2Cl)c1F`, the Potency in assay [1] is 27.3 µM (active); in assay [3], 27.3 µM (active); in [8], 9.68 µM (active); in [11] it was 30.6 µM (active); in assay [12], 27.3 µM (active). Besides, the Potency result in [2], in assay [4], in assay [6], in [7], in [9] and in assay [10] was “inactive” throughout. Besides, in [13], the Potency entry was “inactive”. The compound was classed as inactive in [5].

Take `CCCCC/C=C\C/C=C\C/C=C\C/C=C\CCCC(=O)NCC(=O)O`: the Potency entry in [1], in [2], in assay [14], in assay [15], in assay [4] and in assay [8] was “inactive” throughout. Further, the Potency entry in [9], in [11], in [12] and in assay [13] was “inactive” throughout. In addition, in assay [3], the Potency is 26.6 µM (active).

With `CCC(C)c1cccc(C(C)CC)c1O` (configuration not stated), the Potency entry in [1], in assay [2], in assay [14], in assay [16], in [15] and in assay [4] was “inactive” in each case. For the same compound, the Potency result in assay [6], in [7], in assay [8], in assay [10], in [11] and in [12] was “inactive” throughout. In assay [13], the Potency result is “inactive”. For the same compound, the call in [5] was inactive.

`CNC(=O)Oc1cc(C)cc(C(C)C)c1`: the Potency entry in assay [1], in [2], in assay [3], in assay [15], in assay [4] and in assay [6] was “inactive” in each case. The Potency entry in assay [7], in assay [8], in assay [9], in [10] and in assay [11] was “inactive” each time. The outcome in assay [5] was inactive. Further, the Potency in [13] was 0.633 µM (active).

Regarding `CC(C)=CC1C(C(=O)OC(C#N)c2cccc(Oc3ccccc3)c2)C1(C)C` (configuration not stated), the Potency result in [1], in [2], in assay [14], in [16], in assay [15] and in assay [4] was “inactive” each time. In addition, the Potency result in [6], in assay [7], in assay [8], in [9], in [10] and in assay [11] was “inactive” in each case. Also, in [13], the Potency result was “inactive”. Further, the outcome in [5] was inactive. Besides, in assay [12], the Potency was 17.2 µM (active).

Regarding `COc1ccc(Cc2nccc3cc(OC)c(OC)cc23)cc1OC`, the Potency in [1] is 13.3 µM (active); in assay [8], 9.44 µM (active); in assay [17], 13.3 µM (active); in assay [12] it was 16.8 µM (active). The Potency entry in assay [2], in assay [3], in assay [15], in [4], in [6] and in [7] was “inactive” each time. The Potency result in assay [9], in assay [10], in assay [19] and in assay [20] was “inactive” throughout. In assay [5], the compound was classed as inactive. Also, in assay [18], the max activation was -16.6%.

As to `BrCCCBr`, the Potency result in assay [1], in assay [2], in assay [3], in [14], in [16] and in [15] was “inactive” throughout. In addition, the Potency result in assay [6], in assay [7], in assay [8], in assay [9], in assay [17] and in assay [10] was “inactive” throughout. In addition, the Potency entry in assay [11], in assay [12] and in [13] was “inactive” throughout. In addition, the compound was classed as inactive in assay [5].

Regarding `Nc1nc(N)c(N)c(N)n1`, the Potency result in assay [1], in assay [3], in assay [14], in assay [15], in assay [4] and in assay [6] was “inactive” throughout. For the same compound, the Potency entry in assay [8], in assay [9], in assay [10], in assay [12] and in [13] was “inactive” throughout. Further, the results for the Potency in assay [2] and in assay [7] were 7.74 µM (active) and 39.1 µM (active), respectively.

For `C[N+]1(C)[C@@H]2CC[C@H]1CC(OC(=O)C(CO)c1ccccc1)C2` (some centres not stated), the Potency result in [1], in assay [2], in assay [3], in [16], in assay [15] and in assay [8] was “inactive” throughout. Further, the Potency result in assay [9], in [17], in [10], in [11], in [12] and in assay [19] was “inactive” in each case. In addition, the Potency result in assay [20] and in [13] was “inactive” each time. In addition, in assay [5], the compound was called inactive. For the same compound, in assay [18], the max activation was 5.17% and -0.275%.
